Inhibition data for 27 molecules are collected here from PubChem BioAssay AID2073 (Sanford-Burnham Center for Chemical Genomics, 2009).

Usually inhibition stands for the change of the read-out against control, counted positive when it falls.

In all, about 290,000 compounds went through this assay and about 570 (0.2%) were called active. Inconclusive results (about 1%) are left out. This is one part of a sample in which actives are shown more often than they occur. No stated cut-off is given here; in the data, active means inhibition mostly above about 51% (no sharp cut-off); inconclusive means no clear call, values can overlap the other calls; inactive means mostly below about 53%.

This assay deals with Voltage-dependent N-type calcium channel subunit alpha-1B (Homo sapiens) (UniProt Q00975). Nature of the assay: disruptors of CaV2.2 binding to Mint1 – biochemical, HTRF (AID 2073). To be noted: HTRF protein-protein interaction, Mint1-CaV2.2, at 20 µM, stronger effect = higher value. (Time-resolved FRET reads energy transfer from a long-lived donor to a nearby acceptor.)
Voltage-dependent N-type calcium channel subunit alpha-1B (Homo sapiens), sequence (Q00975 whole entry, looked up): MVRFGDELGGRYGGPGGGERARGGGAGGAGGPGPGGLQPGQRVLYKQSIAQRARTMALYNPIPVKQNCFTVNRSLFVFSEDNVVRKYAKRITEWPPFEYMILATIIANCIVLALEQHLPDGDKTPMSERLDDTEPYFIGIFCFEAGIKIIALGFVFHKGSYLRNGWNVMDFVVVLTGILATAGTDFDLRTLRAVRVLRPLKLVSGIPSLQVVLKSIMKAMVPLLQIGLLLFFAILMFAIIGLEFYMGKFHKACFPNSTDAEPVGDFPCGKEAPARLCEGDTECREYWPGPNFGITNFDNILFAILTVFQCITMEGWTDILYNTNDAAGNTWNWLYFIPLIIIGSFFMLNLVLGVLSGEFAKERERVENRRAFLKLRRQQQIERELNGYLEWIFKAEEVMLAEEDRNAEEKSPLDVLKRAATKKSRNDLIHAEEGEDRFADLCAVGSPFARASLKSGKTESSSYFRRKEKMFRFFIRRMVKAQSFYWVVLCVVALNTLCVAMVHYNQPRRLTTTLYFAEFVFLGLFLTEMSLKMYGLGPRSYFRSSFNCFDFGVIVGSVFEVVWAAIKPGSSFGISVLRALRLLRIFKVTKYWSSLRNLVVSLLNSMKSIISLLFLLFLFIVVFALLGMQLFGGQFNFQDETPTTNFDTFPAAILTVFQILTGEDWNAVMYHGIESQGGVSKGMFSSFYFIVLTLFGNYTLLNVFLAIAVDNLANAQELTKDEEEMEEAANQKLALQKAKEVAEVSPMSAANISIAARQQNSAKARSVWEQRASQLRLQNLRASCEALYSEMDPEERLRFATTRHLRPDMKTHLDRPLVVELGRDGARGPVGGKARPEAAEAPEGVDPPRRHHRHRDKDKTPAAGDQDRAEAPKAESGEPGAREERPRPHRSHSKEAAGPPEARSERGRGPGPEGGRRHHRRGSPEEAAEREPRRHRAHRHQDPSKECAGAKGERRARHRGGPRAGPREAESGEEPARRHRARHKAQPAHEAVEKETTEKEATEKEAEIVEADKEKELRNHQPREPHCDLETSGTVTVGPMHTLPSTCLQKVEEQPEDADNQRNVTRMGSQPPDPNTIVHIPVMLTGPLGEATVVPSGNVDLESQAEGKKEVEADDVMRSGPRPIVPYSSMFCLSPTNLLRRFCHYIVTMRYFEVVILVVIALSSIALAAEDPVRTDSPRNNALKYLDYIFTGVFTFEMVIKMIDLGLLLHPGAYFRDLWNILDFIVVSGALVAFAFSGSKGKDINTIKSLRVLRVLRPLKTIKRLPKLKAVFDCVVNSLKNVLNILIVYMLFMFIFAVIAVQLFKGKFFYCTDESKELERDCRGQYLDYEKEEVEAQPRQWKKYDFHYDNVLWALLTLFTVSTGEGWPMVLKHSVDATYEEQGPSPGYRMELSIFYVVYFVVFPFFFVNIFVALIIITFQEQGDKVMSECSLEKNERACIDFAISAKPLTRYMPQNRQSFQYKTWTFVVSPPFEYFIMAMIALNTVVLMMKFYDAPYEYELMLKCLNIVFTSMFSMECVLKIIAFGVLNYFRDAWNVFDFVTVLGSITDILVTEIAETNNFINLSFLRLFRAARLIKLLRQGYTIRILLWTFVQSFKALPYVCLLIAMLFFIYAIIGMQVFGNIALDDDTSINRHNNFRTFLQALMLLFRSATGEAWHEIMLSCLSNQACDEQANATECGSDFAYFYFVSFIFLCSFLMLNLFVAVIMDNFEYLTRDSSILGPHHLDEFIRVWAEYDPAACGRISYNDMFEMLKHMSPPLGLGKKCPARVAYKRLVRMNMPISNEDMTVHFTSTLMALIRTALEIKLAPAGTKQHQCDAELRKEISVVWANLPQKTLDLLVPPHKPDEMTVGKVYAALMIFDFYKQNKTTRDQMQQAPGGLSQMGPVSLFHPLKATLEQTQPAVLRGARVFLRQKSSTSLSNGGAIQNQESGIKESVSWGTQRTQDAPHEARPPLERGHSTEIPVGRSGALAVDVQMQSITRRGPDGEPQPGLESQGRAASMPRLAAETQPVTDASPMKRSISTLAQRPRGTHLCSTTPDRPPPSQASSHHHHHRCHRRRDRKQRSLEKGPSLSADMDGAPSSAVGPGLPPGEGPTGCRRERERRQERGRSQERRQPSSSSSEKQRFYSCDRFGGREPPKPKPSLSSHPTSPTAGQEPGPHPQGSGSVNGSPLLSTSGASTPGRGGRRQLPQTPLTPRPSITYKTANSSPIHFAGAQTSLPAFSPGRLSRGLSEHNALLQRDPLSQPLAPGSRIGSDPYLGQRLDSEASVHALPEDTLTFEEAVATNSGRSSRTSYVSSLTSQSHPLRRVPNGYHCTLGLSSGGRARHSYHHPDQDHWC

For `O=C(CC1NCCNC1=O)Nc1cccc([N+](=O)[O-])c1` (stereo not drawn), the inhibition is -6.8% (inactive). Consider `Cc1cc(C)cc(NC(=S)NCc2cccnc2)c1`, for which the inhibition is -3.3% (inactive). Still for that read-out and setting: for `CC1(C)Cc2c(c(-c3ccco3)nc3sc4c(NCCCO)ncnc4c23)CO1` the value was 5.3% (inactive).

On to `COc1ccc(C2CC(=O)N3CN(Cc4ccco4)CSC3=C2C#N)cc1` (stereo not drawn), for which the inhibition was 76.3% (inactive). Besides, under “measured here: average of repeat tests”, the inhibition is 19.2%. On to `Cc1cccc(/C=N/NC(=O)NC2CCCCC2)c1`, for which the inhibition is -3.7% (inactive).

Consider `COc1ccc(N2CCN(C(=O)c3ccc4c(=O)n5c(nc4c3)CCCCC5)CC2)cc1`, for which the inhibition is -6.5% (inactive). With `O=S(=O)(c1ccc(F)cc1)N1CCN(c2ccc(-c3ccccc3)nn2)CC1`, the inhibition was 41.9% (inactive). Take `Cn1c(=O)c(C(=O)COC(=O)c2cc(-c3ccco3)nc3ccccc23)c(N)n(Cc2ccccc2)c1=O`: the inhibition was 55.8% (active). Still for that read-out and setting: for `Cc1cc(-c2ccc(S(=O)(=O)N(C)Cc3ccccc3)cc2)on1` the value was 9% (inactive); for `Clc1cccc(Cl)c1CNc1ccc(N2CCCC2)cc1`, 31.8% (inactive); for `CC(C)CC(=O)Nc1nnc(SCC(=O)NCc2ccc3c(c2)OCO3)s1`, 6% (inactive). Consider `CCOc1ccc(Oc2c(C)oc3cc(O)ccc3c2=O)cc1`, for which the inhibition was 15.1% (inactive). On to `O=[N+]([O-])c1ccc(N/N=C/c2sc(N3CCOCC3)nc2-c2ccccc2)c(S(=O)(=O)Nc2ccccc2Cl)c1`, for which the inhibition is 30.5% (inactive). Same read-out and setting: with `Cc1nc2ccc(NC(=O)N3CCCCC3)cc2nc1C` the figure was 40.3% (inactive); with `CN(N)c1nc(-c2ccccc2)cc(-c2ccccc2)n1`, -4.2% (inactive); with `O=C(CC1(O)C(=O)N(C/C=C/c2ccccc2)c2ccccc21)c1ccccn1` (stereo not drawn), 0% (inactive). On the same count and under the same terms, with `N#CC1(C#N)[C@@H](C(=O)C23CC4CC(CC(C4)C2)C3)C12CCOCC2` the figure was 0% (inactive); with `O=c1c(Cl)nc2cc(Cl)ccc2n1CCNc1ncc(C(F)(F)F)cc1Cl`, -81.2% (inactive). Still for that read-out and setting: with `C[C@H]1[C@H](C)CC[C@]2(C(=O)O)CC[C@]3(C)C(=CC[C@@H]4[C@@]5(C)CC[C@H](O)C(C)(C)[C@@H]5CC[C@]43C)[C@H]12` the figure was 41.1% (inactive); with `COc1cccc(C(=O)NC2CC3CCCC(C2)N3CC(=O)Nc2ccccc2)c1` (stereo not drawn), 55% (active); with `c1coc(C2=Nc3cccc4cccc(c34)N2)c1`, 54.2% (active). In the case of `COc1ccccc1N1CSC2=C(C#N)C(c3ccc(SC)cc3)CC(=O)N2C1` (stereo not drawn), the inhibition was 81.5% (active).

`CC(=O)Nc1ccc(OCCOc2ccc(/C=C3\C(=N)N4N=C(C)SC4=NC3=O)cc2)cc1`: the inhibition is 24.7% (inactive). The same measure, in the same setting: with `Cc1cc(=O)[nH]c(Nc2cccc(C(F)(F)F)c2)n1` the figure was -2.3% (inactive); with `C=CCn1c(=NC(=O)c2cc(Cl)sc2Cl)sc2cc(S(N)(=O)=O)ccc21`, 27.4% (inactive). Still for that read-out and setting: with `Brc1ccc(C2=Nc3cccc4cccc(c34)N2)o1` the figure was -20.5% (inactive); with `COc1ccc2[nH]c(=O)c(CN(Cc3ccco3)C(c3nnnn3Cc3ccccc3)C(C)C)cc2c1` (stereo not drawn), 12.1% (inactive).
